High-throughput results: PubChem, National Center for Advancing Translational Sciences (NCATS)
HT1080 IDH1KD tx = HT-1080 IDH1 knockdown cell toxicity (counter line); AID 686971; HT-1080 IDH1 knockdown viability, ATP luminescence, 48 h; 2% of 360,000 active; Potency, µM (top dose mostly 46.1 µM), for inactives: at the top dose activity, negative = toxicity, actives largely listed as cytotoxic;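 further: 0% = DMSO wells and -100% = cell-free medium wells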
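Using the IDH1-knockdown HT-1080 line run in the same batch and compound series as the NT line, viability after 48 h at 37 °C was determined by CellTiter-Glo luminescence and expressed as % activity.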
HT1080-NT tox = kills 2HG-producing HT-1080-NT fibrosarcoma cells; Potency, µM (top dose mostly 46.1 µM), without a hit: top-dose activity, negative = less viability, usual class: cytotoxic; HT-1080-NT fibrosarcoma viability, CellTiter-Glo ATP luminescence, 48 h; 1.6% of 360,000 active;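 further: NT is the 2HG producing partner of a matched IDH1 knockdown line; 0% = DMSO-treated cells and -100% = media-only wells without cells; nearly all actives have a fitted effect of over 55% in size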
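Toxicity toward the 2HG-producing NT line was scored as %Activity, normalised to DMSO and no-cell wells, from CellTiter-Glo luminescence after 48 hours' treatment.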
KB-3-1 tox = kills parental KB-3-1 adenocarcinoma cells; AID 1347075; Potency, µM (highest dose often 46.1 µM), most hits filed as cytotoxic; 1.4% of 400,000 active; KB-3-1 viability, CellTiter-Glo ATP luminescence, 72 h; further: nearly all actives have a fitted effect of over 60% in size
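Screening of KB-3-1 cells (DMEM, 10% FBS, phenol-red free) ran from lowest to highest compound concentration; after 72 h at 37 °C viability was read luminescently and curves fitted.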
TDP1 cell CPT = growth inhibition of DT40 Tdp1-/-;hTDP1 cells with camptothecin (screen for TDP1 inhibitors). Potency, µM (doses to about 46.2 µM), for inactives: at the top dose activity change, negative = growth inhibition, most hits filed as inhibitors. chicken DT40 Tdp1-/-;hTDP1 cells + 20 nM CPT, ATP luminescence, 48 h. 12% of 420,000 active; further: nearly all actives have a fitted effect of over 55% in size
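Cell growth measured by CellTiter-Glo luminescence after a minimum 48 h, 37 C compound exposure with 20 nM CPT in Tdp1-knockout DT40 cells stably expressing hTDP1, seeded 400/well; qHTS titration format.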
TDP1 cell noCPT = qHTS for Inhibitors of human tyrosyl-DNA phosphodiesterase 1 (TDP1): qHTS in cells in absence of CPT; 15% of 420,000 active; Potency, µM (highest dose often 46.2 µM), for the others: at the highest dose activity change, negative = growth inhibition, most hits filed as inhibitors; DT40 Tdp1-/- hTDP1 cells, no CPT, ATP luminescence, 48 h; further: nearly all actives have a fitted effect of over 55% in size
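Chicken DT40 Tdp1-/- cells stably complemented with human TDP1 were seeded at 400 cells/well with DMSO in place of 20 nM camptothecin. After compound pinning, cells grew at least 48 hr at 37 °C; viability read by CellTiter-Glo luminescence.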
KB-V1 MDR tox = kills drug-selected multidrug resistant KB-V1 cells; Potency, µM (titrated, usually from 46.1 µM), most hits filed as cytotoxic; KB-V1 MDR cells viability, CellTiter-Glo, 72 h; 3.4% of 400,000 active; further: nearly all actives have a fitted effect of over 60% in size
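Luminescent ATP read-out (CellTiter-Glo, 10 min) measures survival of drug-selected KB-V1 MDR cells after 72 h, 37 degrees C compound exposure. Medium: phenol-red-free DMEM, 10% FBS. Values from fitted concentration-response curves.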
The depositor's hits bear a star; [ ] = dose if it differs, or a comment. An excerpt weighted towards active compounds, which were near 19% of everything screened. The call rests on the fitted dose curve; in most records, active means well fitted curve in the direction sought with a large enough effect; inconclusive means small, poorly fitted or top-dose-only effect, or another doubt; inactive means no such curve, though single readings can be large; an effect the other way counts as inactive or inconclusive. Unless noted, on the % scale 0 is the no-effect control and ±100 the full control effect; potency means the concentration at half of the fitted maximal effect.

Screening Cc1ccc(C)c(OCCCN2CCc3ccccc3C2)c1 returned HT1080 IDH1KD tx inconclusive, HT1080-NT tox -29.8%, KB-3-1 tox inactive, TDP1 cell CPT 11.6µM*, TDP1 cell noCPT inconclusive and KB-V1 MDR tox inactive.
CCCCNC(=O)c1nc(C2CCN(S(=O)(=O)c3csc(C(=O)O)c3)CC2)oc1-c1ccccc1 was read as HT1080 IDH1KD tx -0.4%, HT1080-NT tox 28.2%, KB-3-1 tox inactive, TDP1 cell CPT -5.9%, TDP1 cell noCPT 1.2% and KB-V1 MDR tox inactive.
CC1=C(c2ccc(F)cc2)S(=O)(=O)NC1=NCc1ccccc1F was read as KB-3-1 tox inactive, TDP1 cell CPT inconclusive, TDP1 cell noCPT inconclusive and KB-V1 MDR tox inactive.
Screening CS(=O)(=O)c1ccc(C(=O)NCC2(N3CCCCC3)CCCCC2)cc1 returned HT1080 IDH1KD tx 16.4%, HT1080-NT tox 20.3%, KB-3-1 tox inactive, TDP1 cell CPT -4.9%, TDP1 cell noCPT -9.1% and KB-V1 MDR tox inactive.
For Cc1cccc(NC(=O)C2CCCN(c3nc4ccccc4s3)C2)c1C (configuration not stated) the results were KB-3-1 tox inactive, TDP1 cell CPT inconclusive, TDP1 cell noCPT inconclusive and KB-V1 MDR tox inactive.
Screening COC(=O)c1ccccc1NC(=O)N1CCC(n2c(C)nc3cccnc32)CC1 returned KB-3-1 tox inactive, TDP1 cell CPT inconclusive, TDP1 cell noCPT inconclusive and KB-V1 MDR tox inactive.
Screening Cc1ccc(S(=O)(=O)c2c(N)n(Cc3ccco3)c3nc4ccccc4nc23)cc1C returned HT1080 IDH1KD tx inconclusive, HT1080-NT tox inconclusive, KB-3-1 tox inconclusive, TDP1 cell CPT inconclusive, TDP1 cell noCPT inconclusive and KB-V1 MDR tox 23.1µM*.
For CCCNC(=O)c1cc(S(=O)(=O)N2CCc3ccccc32)ccc1F the results were HT1080 IDH1KD tx inconclusive, HT1080-NT tox -5.5%, KB-3-1 tox inactive, TDP1 cell CPT 5.17µM*, TDP1 cell noCPT 14.6µM* and KB-V1 MDR tox inconclusive.
For O=C(N/N=C/c1cn(-c2ccccc2)nc1-c1cc2ccccc2o1)c1ccccc1Br the results were HT1080 IDH1KD tx 11.6µM*, HT1080-NT tox inconclusive, KB-3-1 tox inconclusive, TDP1 cell CPT 4.61µM*, TDP1 cell noCPT 14.6µM* and KB-V1 MDR tox inconclusive.
COc1cc2c(cc1OC)-c1nnc(-c3ccco3)n1C1(CCCC1)C2 was read as HT1080 IDH1KD tx -7.2%, HT1080-NT tox -1.2%, KB-3-1 tox inactive, TDP1 cell CPT inconclusive, TDP1 cell noCPT 18.4µM* and KB-V1 MDR tox inactive.
For O=C(COC(=O)c1cc(=O)c2ccccc2o1)NCc1ccc(Cl)cc1 the results were HT1080 IDH1KD tx -4.3%, HT1080-NT tox -3.5%, KB-3-1 tox inactive, TDP1 cell CPT 2.6%, TDP1 cell noCPT -9.2% and KB-V1 MDR tox inactive.
Screening COc1ccccc1OC(C)C(=O)NCC1(N2CCOCC2)CCCCC1 (configuration not stated) returned TDP1 cell CPT 23.1µM* and TDP1 cell noCPT 18.4µM*.
Screening CC(C)(C)c1ccc(Cn2c(=O)cnc3ccccc32)cc1 returned HT1080 IDH1KD tx 7.31µM*, HT1080-NT tox 9.2µM*, KB-3-1 tox inconclusive, TDP1 cell CPT 16.4µM*, TDP1 cell noCPT 16.4µM* and KB-V1 MDR tox inconclusive.
`COc1ccc(NC(=O)Cn2c(=O)sc3ccccc32)cc1` gave HT1080 IDH1KD tx 0.4%, HT1080-NT tox -3.3%, KB-3-1 tox inactive, TDP1 cell CPT 1.4%, TDP1 cell noCPT -18.4% and KB-V1 MDR tox inactive.
C/C=C/C(=O)OCC(=O)Nc1ccc(SC(F)F)cc1 was read as HT1080 IDH1KD tx -4.0%, HT1080-NT tox -3.9%, KB-3-1 tox inactive, TDP1 cell CPT -14.8%, TDP1 cell noCPT 3.4% and KB-V1 MDR tox inactive.
Screening COc1cccc(CN(C)C(=O)CCN=C2NS(=O)(=O)c3ccccc32)c1 returned HT1080 IDH1KD tx 2.4%, HT1080-NT tox 5.8%[9.24 µM], KB-3-1 tox inactive, TDP1 cell CPT -17.3%, TDP1 cell noCPT -12.1% and KB-V1 MDR tox inconclusive.
Cc1cc(NC(=O)CCC(=O)N(CC(=O)NC2CCCC2)c2ccc(F)c(Cl)c2)no1 was read as HT1080 IDH1KD tx -1.9%, HT1080-NT tox -7.8%, KB-3-1 tox inactive, TDP1 cell CPT -5.6%, TDP1 cell noCPT -8.1% and KB-V1 MDR tox inactive.
COc1cccc(Cn2c(=O)c(C)nc3cnc(Nc4ccccc4)nc32)c1 was read as TDP1 cell CPT 4.8% and TDP1 cell noCPT inconclusive.
Screening Cc1noc(C)c1-c1cc(NC2CC2)ncn1 returned TDP1 cell CPT 11.6µM* and TDP1 cell noCPT 8.2µM*.
For COc1ccccc1NC(=O)c1sc2nc(C)c(C(=O)Nc3ccc(C)cc3C)c(-c3ccc(C)o3)c2c1N the results were KB-3-1 tox inactive, TDP1 cell CPT inconclusive, TDP1 cell noCPT inconclusive and KB-V1 MDR tox inactive.
For O=C(COCc1cc(-c2ccco2)on1)Nc1cccc(Cl)c1Cl the results were KB-3-1 tox inactive, TDP1 cell CPT inconclusive, TDP1 cell noCPT -9.6% and KB-V1 MDR tox inactive.
Screening C[C@]12c3[nH]c4cc(-c5ccco5)ccc4c3CCN1C(=O)[C@@H](CC(=O)NCc1cccc(C(F)(F)F)c1)C[C@@H]2C(=O)N1CCOCC1 returned HT1080 IDH1KD tx -24.0%, HT1080-NT tox -7.3%, KB-3-1 tox inactive, TDP1 cell CPT inconclusive, TDP1 cell noCPT inconclusive and KB-V1 MDR tox inactive.
For C=CCC[C@@H](Cc1ccc(F)cc1)C(=O)OC[C@@H](NC(=O)[C@@H](CC=C)CC(=O)N[C@@H](CO)Cc1ccccc1)C(C)(C)C the results were HT1080 IDH1KD tx inconclusive, HT1080-NT tox inconclusive, KB-3-1 tox inconclusive, TDP1 cell CPT 23.1µM*, TDP1 cell noCPT inconclusive and KB-V1 MDR tox inconclusive.
Cc1ccc(NC(=O)Cc2c(Cl)cccc2Cl)cc1S(=O)(=O)N(C)C was read as HT1080 IDH1KD tx inconclusive, HT1080-NT tox -8.2%, KB-3-1 tox inactive, TDP1 cell CPT inconclusive, TDP1 cell noCPT 16.4µM* and KB-V1 MDR tox inconclusive.
Cc1ccc(SCC(=O)c2c(C)nc3ccccn23)cc1 was read as HT1080 IDH1KD tx -22.6%, HT1080-NT tox inconclusive, KB-3-1 tox inconclusive, TDP1 cell CPT 20.6µM*, TDP1 cell noCPT 10.3µM* and KB-V1 MDR tox inconclusive.
Screening COc1ccc(CCNC(=O)c2ccc3c(c2)N(Cc2cc(C)ccc2C)C(=O)c2ccccc2S3=O)cc1OC (configuration not stated) returned KB-3-1 tox inactive, TDP1 cell CPT 9.2µM*, TDP1 cell noCPT 5.8µM* and KB-V1 MDR tox inactive.
